Experimental data reported in the supplement of paper PMC11732987, “Enantioselective OTUD7B fragment discovery through chemoproteomics screening and high-throughput optimisation” (Communications Chemistry, 2025).

Assays:
Assay in all cases: log2 ratio of Biotin-Ahx-Ub-VS probe labelling (fragment/DMSO); higher = less target engagement (more negative = stronger competition), active = hit call of the paper (q ≤ 0.05, log2 ratio ≤ -1)
Details in all cases: compound concentration: 200 uM; treatment time: 3 h
USP34 = USP34 (UniProt Q70CQ2)
How it was run: (§1)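 Triplicate samples of HEK293T lysate, 495 µg each, received fragment at 200 µM or vehicle for 3 h, followed by Biotin-Ahx-Ub-VS (0.5 µM final) for 1 h. After NeutrAvidin enrichment of labelled DUBs and LysC/trypsin digestion, peptides were run by diaPASEF LC-MS/MS. The values are average log2 fragment/vehicle ratios from global-median-normalised Spectronaut label-free quantities, tested by unpaired t-test on proteins having ≥2 unique peptides.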

USP36 = molecular target: T1, USP36 (UniProt Q9P275)
T1 sequence (whole entry): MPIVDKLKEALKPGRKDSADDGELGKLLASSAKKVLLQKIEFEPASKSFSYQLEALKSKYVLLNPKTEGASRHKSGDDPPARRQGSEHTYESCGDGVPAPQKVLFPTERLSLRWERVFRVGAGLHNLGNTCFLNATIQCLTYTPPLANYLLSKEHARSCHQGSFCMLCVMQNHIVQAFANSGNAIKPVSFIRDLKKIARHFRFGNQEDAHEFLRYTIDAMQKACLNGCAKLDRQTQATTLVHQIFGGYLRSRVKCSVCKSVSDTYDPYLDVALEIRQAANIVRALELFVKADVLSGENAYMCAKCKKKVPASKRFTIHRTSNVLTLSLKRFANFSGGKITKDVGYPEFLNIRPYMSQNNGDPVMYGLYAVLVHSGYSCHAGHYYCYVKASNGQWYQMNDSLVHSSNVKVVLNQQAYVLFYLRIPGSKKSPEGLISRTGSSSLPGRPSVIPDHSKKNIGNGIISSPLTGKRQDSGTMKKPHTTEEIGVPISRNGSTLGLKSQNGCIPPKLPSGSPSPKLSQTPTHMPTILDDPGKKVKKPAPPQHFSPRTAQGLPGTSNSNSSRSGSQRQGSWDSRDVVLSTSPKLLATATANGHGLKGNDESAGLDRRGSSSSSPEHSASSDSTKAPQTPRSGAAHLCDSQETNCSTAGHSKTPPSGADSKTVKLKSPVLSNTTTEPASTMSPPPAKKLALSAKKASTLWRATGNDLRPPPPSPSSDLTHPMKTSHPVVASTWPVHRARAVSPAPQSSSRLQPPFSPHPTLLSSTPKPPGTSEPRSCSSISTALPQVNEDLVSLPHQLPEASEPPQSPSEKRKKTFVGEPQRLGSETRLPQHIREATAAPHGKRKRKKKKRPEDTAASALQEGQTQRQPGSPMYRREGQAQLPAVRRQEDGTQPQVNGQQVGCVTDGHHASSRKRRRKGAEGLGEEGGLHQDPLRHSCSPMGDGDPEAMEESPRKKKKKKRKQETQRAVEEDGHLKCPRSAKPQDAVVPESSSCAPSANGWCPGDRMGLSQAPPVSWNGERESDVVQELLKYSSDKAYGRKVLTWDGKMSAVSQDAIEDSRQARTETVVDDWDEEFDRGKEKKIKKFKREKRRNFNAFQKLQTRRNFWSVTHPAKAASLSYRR
How it was run: as §1

USP38 = molecular target: T2, USP38 (UniProt Q8NB14)
T2 sequence (whole entry): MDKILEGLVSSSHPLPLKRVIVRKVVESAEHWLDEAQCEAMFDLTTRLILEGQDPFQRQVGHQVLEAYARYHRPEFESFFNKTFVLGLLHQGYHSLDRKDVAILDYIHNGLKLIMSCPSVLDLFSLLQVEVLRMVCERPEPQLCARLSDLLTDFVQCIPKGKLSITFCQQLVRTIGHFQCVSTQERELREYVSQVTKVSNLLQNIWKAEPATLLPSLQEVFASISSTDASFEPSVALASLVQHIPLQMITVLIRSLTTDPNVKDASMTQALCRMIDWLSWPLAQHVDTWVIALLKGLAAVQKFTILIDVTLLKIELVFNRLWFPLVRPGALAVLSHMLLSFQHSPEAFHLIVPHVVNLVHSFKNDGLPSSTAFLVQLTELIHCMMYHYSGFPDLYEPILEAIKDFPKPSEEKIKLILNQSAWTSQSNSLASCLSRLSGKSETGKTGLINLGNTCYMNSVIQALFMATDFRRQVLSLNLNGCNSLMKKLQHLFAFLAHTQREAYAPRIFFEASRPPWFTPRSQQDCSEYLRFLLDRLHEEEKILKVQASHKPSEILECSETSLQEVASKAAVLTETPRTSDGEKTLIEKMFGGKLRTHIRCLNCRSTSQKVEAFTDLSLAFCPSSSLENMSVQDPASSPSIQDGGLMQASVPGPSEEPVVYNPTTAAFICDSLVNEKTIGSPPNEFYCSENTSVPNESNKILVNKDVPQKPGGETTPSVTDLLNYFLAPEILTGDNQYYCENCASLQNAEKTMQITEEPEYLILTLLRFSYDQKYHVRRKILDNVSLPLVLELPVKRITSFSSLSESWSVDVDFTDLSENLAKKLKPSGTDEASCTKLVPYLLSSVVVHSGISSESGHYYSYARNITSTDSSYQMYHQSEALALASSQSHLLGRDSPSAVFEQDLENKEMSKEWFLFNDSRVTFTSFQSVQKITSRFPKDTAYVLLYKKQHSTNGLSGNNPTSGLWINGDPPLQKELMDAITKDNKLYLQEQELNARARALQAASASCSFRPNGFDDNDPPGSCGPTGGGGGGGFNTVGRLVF
How it was run: as §1

USP39 = molecular target: T3, USP39 (UniProt Q53GS9)
T3 sequence (whole entry): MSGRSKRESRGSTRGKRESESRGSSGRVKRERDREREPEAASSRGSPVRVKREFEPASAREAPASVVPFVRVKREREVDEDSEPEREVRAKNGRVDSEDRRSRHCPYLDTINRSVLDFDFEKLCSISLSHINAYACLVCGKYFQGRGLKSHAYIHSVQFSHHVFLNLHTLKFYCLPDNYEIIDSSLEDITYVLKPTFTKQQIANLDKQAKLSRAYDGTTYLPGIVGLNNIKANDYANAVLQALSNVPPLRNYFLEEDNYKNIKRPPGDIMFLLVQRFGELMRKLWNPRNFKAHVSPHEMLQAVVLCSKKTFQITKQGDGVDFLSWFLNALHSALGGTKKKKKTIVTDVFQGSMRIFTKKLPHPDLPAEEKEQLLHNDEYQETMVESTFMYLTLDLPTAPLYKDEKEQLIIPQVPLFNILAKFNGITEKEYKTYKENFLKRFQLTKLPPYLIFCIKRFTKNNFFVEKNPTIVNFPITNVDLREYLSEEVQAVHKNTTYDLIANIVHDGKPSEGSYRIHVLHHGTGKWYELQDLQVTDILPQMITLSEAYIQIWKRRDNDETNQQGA
How it was run: as §1

USP4 = molecular target: T4, USP4 (UniProt Q13107)
T4 sequence (whole entry): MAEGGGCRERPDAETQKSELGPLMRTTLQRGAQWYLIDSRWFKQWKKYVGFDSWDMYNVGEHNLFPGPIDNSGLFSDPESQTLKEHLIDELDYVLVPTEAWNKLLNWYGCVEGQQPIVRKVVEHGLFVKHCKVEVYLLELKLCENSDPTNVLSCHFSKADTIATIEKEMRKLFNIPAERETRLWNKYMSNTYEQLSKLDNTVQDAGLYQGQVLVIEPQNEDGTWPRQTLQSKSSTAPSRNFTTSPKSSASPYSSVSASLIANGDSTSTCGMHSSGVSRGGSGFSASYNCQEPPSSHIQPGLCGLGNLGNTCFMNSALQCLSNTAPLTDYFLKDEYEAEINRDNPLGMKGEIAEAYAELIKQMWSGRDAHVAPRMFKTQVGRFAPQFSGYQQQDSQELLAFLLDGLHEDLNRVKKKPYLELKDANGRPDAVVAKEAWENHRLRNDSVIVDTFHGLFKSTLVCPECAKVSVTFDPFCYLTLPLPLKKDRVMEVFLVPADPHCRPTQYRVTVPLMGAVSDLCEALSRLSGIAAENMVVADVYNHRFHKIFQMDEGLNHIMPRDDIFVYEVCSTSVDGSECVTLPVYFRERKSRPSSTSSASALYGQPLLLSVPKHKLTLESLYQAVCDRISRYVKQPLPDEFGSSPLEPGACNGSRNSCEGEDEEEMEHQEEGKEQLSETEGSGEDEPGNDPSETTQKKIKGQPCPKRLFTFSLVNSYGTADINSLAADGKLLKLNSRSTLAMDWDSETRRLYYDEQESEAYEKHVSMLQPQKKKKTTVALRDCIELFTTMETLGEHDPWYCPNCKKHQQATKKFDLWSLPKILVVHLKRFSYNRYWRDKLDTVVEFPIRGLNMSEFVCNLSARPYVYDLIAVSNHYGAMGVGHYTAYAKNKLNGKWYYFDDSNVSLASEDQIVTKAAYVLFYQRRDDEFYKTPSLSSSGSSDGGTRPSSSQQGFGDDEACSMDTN
How it was run: as §1

Measured: log2 ratio of Biotin-Ahx-Ub-VS probe labelling

USP34, sequence (Q70CQ2 whole entry, the tested form may be a part): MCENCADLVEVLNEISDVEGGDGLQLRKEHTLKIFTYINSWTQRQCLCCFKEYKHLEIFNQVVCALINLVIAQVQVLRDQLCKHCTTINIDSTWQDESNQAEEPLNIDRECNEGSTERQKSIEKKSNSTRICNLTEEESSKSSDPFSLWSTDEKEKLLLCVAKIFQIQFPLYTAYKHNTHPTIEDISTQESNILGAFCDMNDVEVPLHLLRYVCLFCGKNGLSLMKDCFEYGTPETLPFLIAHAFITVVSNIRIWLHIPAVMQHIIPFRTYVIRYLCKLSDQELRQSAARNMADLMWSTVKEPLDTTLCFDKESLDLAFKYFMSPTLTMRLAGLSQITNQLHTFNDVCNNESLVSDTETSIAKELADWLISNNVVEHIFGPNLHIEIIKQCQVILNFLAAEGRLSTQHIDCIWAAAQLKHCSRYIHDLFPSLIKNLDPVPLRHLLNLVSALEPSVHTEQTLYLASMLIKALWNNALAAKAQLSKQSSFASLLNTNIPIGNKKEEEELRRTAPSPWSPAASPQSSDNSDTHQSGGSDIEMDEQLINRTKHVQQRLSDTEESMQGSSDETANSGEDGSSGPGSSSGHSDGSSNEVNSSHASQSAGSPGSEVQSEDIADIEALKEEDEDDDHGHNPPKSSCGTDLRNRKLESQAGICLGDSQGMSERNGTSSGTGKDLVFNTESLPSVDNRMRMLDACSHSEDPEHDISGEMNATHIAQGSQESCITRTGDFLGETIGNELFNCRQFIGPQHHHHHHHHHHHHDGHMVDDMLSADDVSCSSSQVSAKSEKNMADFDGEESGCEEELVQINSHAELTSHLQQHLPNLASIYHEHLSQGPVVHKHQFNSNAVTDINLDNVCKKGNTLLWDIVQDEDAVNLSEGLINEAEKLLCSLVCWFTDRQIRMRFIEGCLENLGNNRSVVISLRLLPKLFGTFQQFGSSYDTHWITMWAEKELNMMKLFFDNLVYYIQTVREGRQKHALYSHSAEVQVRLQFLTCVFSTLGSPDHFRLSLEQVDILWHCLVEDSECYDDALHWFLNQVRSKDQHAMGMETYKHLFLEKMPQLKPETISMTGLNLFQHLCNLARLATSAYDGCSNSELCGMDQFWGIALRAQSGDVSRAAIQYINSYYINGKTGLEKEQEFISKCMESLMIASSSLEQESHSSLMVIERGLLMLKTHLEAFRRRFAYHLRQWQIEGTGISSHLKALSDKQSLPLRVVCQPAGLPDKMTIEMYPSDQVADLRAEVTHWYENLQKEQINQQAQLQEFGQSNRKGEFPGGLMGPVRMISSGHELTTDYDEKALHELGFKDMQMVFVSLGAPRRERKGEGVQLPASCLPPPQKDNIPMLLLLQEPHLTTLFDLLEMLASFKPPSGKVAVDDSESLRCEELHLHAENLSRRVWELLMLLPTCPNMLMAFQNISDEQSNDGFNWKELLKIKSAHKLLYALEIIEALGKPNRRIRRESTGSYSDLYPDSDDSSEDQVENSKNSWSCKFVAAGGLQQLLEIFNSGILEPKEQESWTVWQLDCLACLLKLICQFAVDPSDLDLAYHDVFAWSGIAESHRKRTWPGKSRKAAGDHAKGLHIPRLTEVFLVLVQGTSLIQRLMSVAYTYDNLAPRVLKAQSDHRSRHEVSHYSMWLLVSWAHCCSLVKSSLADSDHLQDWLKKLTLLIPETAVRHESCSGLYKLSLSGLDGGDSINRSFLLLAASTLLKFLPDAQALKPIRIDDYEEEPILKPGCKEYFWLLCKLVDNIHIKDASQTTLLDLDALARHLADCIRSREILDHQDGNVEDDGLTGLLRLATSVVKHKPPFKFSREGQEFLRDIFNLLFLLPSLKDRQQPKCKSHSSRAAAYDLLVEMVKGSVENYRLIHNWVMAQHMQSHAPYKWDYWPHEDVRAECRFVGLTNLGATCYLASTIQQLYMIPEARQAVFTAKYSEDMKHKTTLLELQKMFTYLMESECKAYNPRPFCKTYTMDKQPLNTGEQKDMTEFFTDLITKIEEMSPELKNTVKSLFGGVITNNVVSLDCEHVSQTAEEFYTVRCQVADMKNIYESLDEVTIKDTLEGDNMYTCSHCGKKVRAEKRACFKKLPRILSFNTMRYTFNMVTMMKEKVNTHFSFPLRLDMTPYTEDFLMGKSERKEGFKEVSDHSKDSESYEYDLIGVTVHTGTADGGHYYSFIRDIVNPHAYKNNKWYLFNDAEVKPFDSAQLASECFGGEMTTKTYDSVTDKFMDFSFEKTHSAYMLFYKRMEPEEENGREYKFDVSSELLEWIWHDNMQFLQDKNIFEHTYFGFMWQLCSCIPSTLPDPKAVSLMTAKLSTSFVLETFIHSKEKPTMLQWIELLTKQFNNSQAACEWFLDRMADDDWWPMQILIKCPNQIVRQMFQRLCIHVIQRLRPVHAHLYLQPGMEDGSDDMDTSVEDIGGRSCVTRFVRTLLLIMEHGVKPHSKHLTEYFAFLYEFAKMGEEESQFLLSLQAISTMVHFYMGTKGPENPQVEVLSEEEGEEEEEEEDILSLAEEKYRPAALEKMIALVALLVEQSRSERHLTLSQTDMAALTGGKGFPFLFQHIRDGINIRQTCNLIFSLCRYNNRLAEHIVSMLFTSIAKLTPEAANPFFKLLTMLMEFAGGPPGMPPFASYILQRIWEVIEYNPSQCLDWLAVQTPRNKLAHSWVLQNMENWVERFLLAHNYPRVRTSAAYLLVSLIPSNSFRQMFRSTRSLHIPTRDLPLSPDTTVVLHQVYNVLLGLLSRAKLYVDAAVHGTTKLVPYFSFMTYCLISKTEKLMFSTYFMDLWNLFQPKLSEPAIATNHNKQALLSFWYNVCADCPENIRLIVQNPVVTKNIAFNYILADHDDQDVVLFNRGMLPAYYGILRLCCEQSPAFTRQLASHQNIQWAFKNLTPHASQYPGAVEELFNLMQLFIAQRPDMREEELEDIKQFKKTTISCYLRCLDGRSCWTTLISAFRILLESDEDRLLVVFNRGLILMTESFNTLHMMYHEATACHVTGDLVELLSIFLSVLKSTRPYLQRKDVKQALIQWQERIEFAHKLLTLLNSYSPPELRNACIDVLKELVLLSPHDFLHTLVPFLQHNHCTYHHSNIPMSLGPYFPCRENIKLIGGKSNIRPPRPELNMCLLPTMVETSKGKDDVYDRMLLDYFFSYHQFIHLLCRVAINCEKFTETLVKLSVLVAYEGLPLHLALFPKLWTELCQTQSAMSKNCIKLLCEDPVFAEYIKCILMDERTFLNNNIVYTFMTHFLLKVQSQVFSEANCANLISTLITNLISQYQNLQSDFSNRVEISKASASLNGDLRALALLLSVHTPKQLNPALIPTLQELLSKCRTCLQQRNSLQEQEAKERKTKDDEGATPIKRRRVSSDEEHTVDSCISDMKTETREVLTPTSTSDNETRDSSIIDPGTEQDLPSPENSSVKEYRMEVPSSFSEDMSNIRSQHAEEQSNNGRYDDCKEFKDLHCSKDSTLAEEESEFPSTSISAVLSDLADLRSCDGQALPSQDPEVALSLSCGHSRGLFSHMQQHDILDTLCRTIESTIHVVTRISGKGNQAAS

Cl.O=C(CCl)N1CCn2cncc2C1
inactive: USP34 -0.401 | USP36 -0.24 | USP38 -0.142 | USP39 -0.167 | USP4 -0.285
